Screens deposited in PubChem BioAssay by National Center for Advancing Translational Sciences (NCATS).
FMDV antiviral: High Throughput Screening for Foot and Mouth Disease Virus Antivirals | Potency, µM (doses to about 57.9 µM), hits mostly inhibitors | FMDV antiviral cell-based qHTS | hit rate 1.2% among 410,000; calls by dose curve; tested in HEK293T cells; note: read-out not given here; nearly all actives have a fitted effect of over 45% in size
Lassa entry inh: qHTS for Inhibitors of binding or entry into cells for Lassa Virus; hit rate 1.2% among 300,000; Lassa virus pseudotype entry inhibition, cell reporter; Potency, µM (series often up to 37.9 µM), hits mostly inhibitors; calls by dose curve; tested in HEK293 cells; note: nearly all actives have a fitted effect of over 50% in size
Shiga inhibitor: A qHTS for Small Molecule Inhibitors of Shiga Toxin. Vero cells, Shiga toxin protein synthesis inhibition reporter. inhibition, % at 38.7 µM. hit rate 9.2% among 290,000; in the data active = inhibition mostly above about 28%, no sharp cut-off; inactive = mostly below about 43%
CHX counter: Cycloheximide Counterscreen for Small Molecule Inhibitors of Shiga Toxin. cell reporter, cycloheximide protein synthesis inhibition counterscreen. max response, %. hit rate 12% among 300,000. AID 2314, 2010; in the data active = max response mostly above about 13%, no sharp cut-off; inactive = mostly below about 14%; note: read at 38.3 µM for the half of the compounds with a filed dose
MARV entry inh: qHTS for inhibitors of binding or entry into cells for Marburg Virus; Marburg virus pseudotyped entry inhibition, cell reporter; Potency, µM (series often up to 37.8 µM), usual class: inhibitors; hit rate 1.8% among 300,000; calls by dose curve; tested in HEK293 cells
HCV inh: qHTS Assay for Inhibitors of Hepatitis C Virus (HCV); Huh7.5.1 HCVcc-Cre infection, luciferase reporter, 44 h; Potency, µM (top dose mostly 41.8 µM), usual class: inhibitors; hit rate 3.4% among 340,000; AID 651820, 2012; active = well fitted inhibition curve with a large enough effect; inconclusive = small, poorly fitted or top-dose-only effect, or another doubt; inactive = no such curve, though single readings can be large or run the other way
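Reporter virus HCVcc-Cre (~0.5 moi) infects cells exposed to compound; seeding density 1,000 cells/well with 4 h settling beforehand. Luminescence, 15 sec read, taken 44 h post-infection following a 15 min RT substrate incubation.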
Numbers stand for hits. Sampled rows, rich in hits. Any-hit rate of the full collection: about 13%.

For OC1CCN(c2c3c(nc4cc(-c5cccc(F)c5)nn24)CCCC3)CC1 the results were Lassa entry inh inactive, Shiga inhibitor inactive, CHX counter 32.6, MARV entry inh inconclusive and HCV inh inconclusive.
`CCN(CC)c1ccc(C(=O)OCC(=O)Nc2ncccn2)cc1` gave FMDV antiviral inactive, Lassa entry inh inactive, MARV entry inh inconclusive and HCV inh inactive.
CS(=O)(=O)c1ccc2c(c1)sc1nc(=O)c(/C=C3/C=CC(=O)C(O)=C3)c(N)n12 was read as FMDV antiviral inactive, Lassa entry inh inactive, Shiga inhibitor 41, CHX counter 20, MARV entry inh inconclusive and HCV inh inactive.
O=C(Nc1ccccc1)NC1CCCCC1 was read as FMDV antiviral inactive, Lassa entry inh inactive, Shiga inhibitor 49, CHX counter 51, MARV entry inh inactive and HCV inh inactive.
O=C(NCc1ccco1)c1cccc(-c2nnc(-c3ccccc3)o2)c1 was read as FMDV antiviral inactive, Lassa entry inh inconclusive, Shiga inhibitor 49, CHX counter 22, MARV entry inh inconclusive and HCV inh inconclusive.
For CC(C)OC(=O)N(C)C[C@H]1OCc2cnnn2CCCC(=O)N([C@H](C)CO)C[C@@H]1C the results were FMDV antiviral inactive.
Screening CCCCCn1c(=O)[nH]c2cc(C(=O)N3CCN(c4ccc(OC)cc4)CC3)ccc2c1=O returned FMDV antiviral inactive, Lassa entry inh inactive and MARV entry inh inconclusive.
CCOC(=O)C1=C(N)OC2=C(C(=O)CC(C)(C)C2)C1C1CCCCC1 (stereo unspecified) was read as FMDV antiviral inconclusive, Lassa entry inh inactive, Shiga inhibitor inactive, CHX counter inactive, MARV entry inh inactive and HCV inh inactive.
For Cc1cccc(C)c1NC(=O)C(c1cccc([N+](=O)[O-])c1)N(C)C(=O)c1ccccn1 (stereo unspecified) the results were FMDV antiviral inactive, Lassa entry inh inactive, Shiga inhibitor inactive, CHX counter inactive, MARV entry inh inactive and HCV inh inactive.
O=C(Nc1nccs1)c1ccc(S(=O)(=O)N2CCOCC2)cc1 was read as FMDV antiviral inactive, Lassa entry inh inconclusive, Shiga inhibitor inactive, CHX counter 15, MARV entry inh inconclusive and HCV inh inactive.
Screening Clc1ccc2nc(-c3ccncc3)cc(-c3ccccc3)c2c1 returned FMDV antiviral inconclusive, Lassa entry inh inactive, Shiga inhibitor inactive, CHX counter inactive, MARV entry inh inactive and HCV inh inactive.
Screening Cc1ccccc1NC(=O)Cn1cnc2c(oc3nc4c(cc32)CCCC4)c1=O returned FMDV antiviral inactive, Lassa entry inh inactive, Shiga inhibitor inactive, CHX counter inactive, MARV entry inh inactive and HCV inh inactive.
CC1CCCN(C(=O)CSc2nnc(-c3c[nH]c4ccccc34)o2)C1 (stereo unspecified) was read as Lassa entry inh inconclusive, Shiga inhibitor inactive, CHX counter 35, MARV entry inh inactive and HCV inh inactive.
Screening CCOC(=O)c1sc(NC(=O)c2ccc(OC)cc2)nc1C returned FMDV antiviral inactive, Lassa entry inh inactive, Shiga inhibitor inactive, CHX counter inactive, MARV entry inh inactive and HCV inh inconclusive.
Screening CCOC(=O)/C(=N\Nc1ccccc1Cl)N1CCN(Cc2ccccc2)CC1 returned FMDV antiviral inconclusive, Lassa entry inh inactive, Shiga inhibitor inactive, CHX counter 21, MARV entry inh inactive and HCV inh inactive.
`N#Cc1nc(COc2ccc(Cl)cc2)oc1N1CCCCCC1` gave FMDV antiviral inactive, Lassa entry inh inactive, Shiga inhibitor inactive, CHX counter inactive, MARV entry inh inactive and HCV inh inconclusive.
`CC(=O)Nc1nnc(SCc2ccccc2F)s1` gave FMDV antiviral inactive, Lassa entry inh inactive, Shiga inhibitor 44, CHX counter 24, MARV entry inh inactive and HCV inh inactive.
Screening CC1=C(/C=C/c2ccccc2)CCN(C)C1 returned FMDV antiviral inactive, Lassa entry inh inactive, Shiga inhibitor inactive, CHX counter 33 and MARV entry inh inactive.
Screening COC(=O)c1cc(NC(C)=O)ccc1N1CCOCC1 returned FMDV antiviral inactive, Lassa entry inh inactive, Shiga inhibitor inactive, CHX counter inactive, MARV entry inh inactive and HCV inh inactive.
For CC1SCC(=O)N(CC(=O)NCc2ccccc2)C1=O (stereo unspecified) the results were FMDV antiviral inactive, Lassa entry inh inactive, Shiga inhibitor inactive, CHX counter inactive, MARV entry inh inactive and HCV inh inactive.
For COc1ccc(F)cc1S(=O)(=O)n1cnc2ccccc21 the results were FMDV antiviral inactive, CHX counter inactive and HCV inh inactive.
For CN(C)c1ncc(S(=O)(=O)c2ccccc2)c(-c2ccc(Cl)cc2Cl)n1 the results were FMDV antiviral inactive, Lassa entry inh inactive, Shiga inhibitor inactive, CHX counter inactive, MARV entry inh inactive and HCV inh inactive.
O=C(COc1ccccc1F)Nc1ccc2nc(SCCOc3ccccc3)sc2c1 was read as FMDV antiviral inactive, Lassa entry inh inactive and MARV entry inh inactive.
O=C(CSc1ncn[nH]1)N1N=C2/C(=C/c3ccccc3)CCCC2C1c1ccccc1 (stereo unspecified) was read as FMDV antiviral inactive, Shiga inhibitor inactive, CHX counter inactive, MARV entry inh inactive and HCV inh inactive.
Oc1ccc(Cl)cc1C1=NNC(c2cccs2)C1 (stereo unspecified) was read as FMDV antiviral inactive, Shiga inhibitor 141, CHX counter 43 and HCV inh inconclusive.
`Fc1ccccc1CSc1nc2ccccc2[nH]1` gave FMDV antiviral inactive, Lassa entry inh inconclusive, Shiga inhibitor 86, CHX counter 54, MARV entry inh inconclusive and HCV inh inactive.
`N#CC1=C(SCC(=O)c2ccccc2)NC2=C(C(=O)CCC2)C1c1ccco1` (stereo unspecified) gave FMDV antiviral inactive, Lassa entry inh inconclusive, Shiga inhibitor 72, CHX counter 66, MARV entry inh inconclusive and HCV inh 11µM.
Screening O=S1(=O)CC=C(CSc2nc3ccccc3[nH]2)C1 returned FMDV antiviral inactive, Lassa entry inh inactive, Shiga inhibitor inactive, CHX counter inactive, MARV entry inh inactive and HCV inh inactive.
COc1cc(/C=N\Nc2nc3ccccc3o2)cc(OC)c1OC was read as Lassa entry inh inconclusive, Shiga inhibitor 110.4, CHX counter 40.5, MARV entry inh inactive and HCV inh inconclusive.
`CC(C)(C)c1csc(NC(=O)c2ccc3nccnc3c2)n1` gave FMDV antiviral inactive, Lassa entry inh inactive, Shiga inhibitor 79.9, CHX counter 62.9, MARV entry inh inconclusive and HCV inh inactive.
For Cc1cccc(NC(=O)c2cccc(NC(=O)c3ccccc3)c2)n1 the results were FMDV antiviral inactive, Lassa entry inh inactive, Shiga inhibitor inactive, CHX counter inactive, MARV entry inh inconclusive and HCV inh inconclusive.
`CCOC(=O)C1(CC2CCCCO2)CCN(S(=O)(=O)c2ccsc2)CC1` (stereo unspecified) gave FMDV antiviral inactive, Shiga inhibitor inactive, CHX counter 13 and HCV inh inactive.
For CN1CCCC1CCNC1C2CC3CC(C2)CC1C3 (stereo unspecified) the results were FMDV antiviral inactive, Lassa entry inh inactive, Shiga inhibitor inactive, CHX counter inactive and MARV entry inh 13µM.
